Only some compounds are listed: those with a hit (about 4.1% of all), similar ones and a draw of the others.
MEKK3 PB1 HTS = raises or lowers MEK5 binding to the human MEKK3 PB1 domain. hit rate 1.4% among 290,000. binding response (% of control), % at 10 µM. bead-based flow cytometry, Alexa488-MEK5 binding to MEKK3; actives lie on both sides; 0 = blocked by unlabeled MEK5, 100 = vehicle;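 active = binding response more than 3 SD above or below the average of its plate-row segment, actives on both sides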;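 note: Alexa488 bead fluorescence after subtracting the streptavidin-only scavenger bead signal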
MEKK2mut PB1 HTS = signal of MEK5 binding to mutant human MEKK2 PB1 domain; bead flow cytometry, Alexa488-MEK5 binding to MEKK2 mutant; percent response, % at 10 µM; hit rate 0.35% among 290,000; in the data active = percent response above about 24%, passing the limit was not always enough
CHT PAM = human CHT allosteric activation; CHT-expressing cells, membrane potential dye, choline EC20; active compounds read high; LV-AA mutant CHT in HEK293 cells; B-score at 10 µM; Q9GZV3; hit rate 0.49% among 310,000;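 active = initial fluorescence not abnormally high and integrated response B-score, plate-corrected, over 3 SD above library mean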
Target sequence (Q9GZV3 whole entry, looked up): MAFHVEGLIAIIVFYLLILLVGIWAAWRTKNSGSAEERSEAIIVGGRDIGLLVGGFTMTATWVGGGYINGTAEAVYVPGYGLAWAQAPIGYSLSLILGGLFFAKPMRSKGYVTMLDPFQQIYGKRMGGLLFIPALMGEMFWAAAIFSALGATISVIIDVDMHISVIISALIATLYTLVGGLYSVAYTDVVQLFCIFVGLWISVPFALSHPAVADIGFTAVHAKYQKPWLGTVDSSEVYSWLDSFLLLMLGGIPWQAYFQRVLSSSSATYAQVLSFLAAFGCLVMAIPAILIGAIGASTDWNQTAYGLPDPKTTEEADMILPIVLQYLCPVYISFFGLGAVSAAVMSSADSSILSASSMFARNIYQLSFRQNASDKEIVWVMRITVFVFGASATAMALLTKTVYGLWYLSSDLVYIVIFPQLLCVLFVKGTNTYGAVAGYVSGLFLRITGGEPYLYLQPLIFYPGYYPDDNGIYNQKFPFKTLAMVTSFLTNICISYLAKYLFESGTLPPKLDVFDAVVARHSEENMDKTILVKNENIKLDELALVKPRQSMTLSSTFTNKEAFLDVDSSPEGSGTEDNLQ
CHT inh = inhibits the human high affinity choline transporter | CHT-expressing cells, membrane potential dye, choline response; active compounds read low | B-score at 10 µM | hit rate 0.86% among 310,000 | AID 488975;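 active = B-score over 3 SD under the library average, and starting fluorescence ratio not unusually high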;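 note: choline stimulus applied at its EC90 after an EC20 pre-addition; B-score computed on integrated fluorescence ratio after choline addition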
MEKK2 WT-MEK5 = raises or lowers MEK5 binding to wildtype human MEKK2 PB1 domain. Q9Y2U5. bead flow cytometry, Alexa488-MEK5 binding to MEKK2 WT; actives lie on both sides. binding response (% of control), % at 10 µM. hit rate 1.1% among 290,000. AID 1531; in the data active = binding response below about 67% or above about 130%
SUMO Mot1 rescue = blocks SUMOylation pathway, rescuing yeast Mot1-301 growth; S. cerevisiae Mot1-301 growth rescue, ATP luminescence, 38.5C; percent above DMSO median, 100 means doubled; growth rescue, % at 18.8 µM; hit rate 1% among 320,000; AID 2716;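 active = every valid replicate shows activation above 250% relative to neutral control wells; inactive = the rest, any valid replicate at or below 250%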
Yeast Mot1 SUMO = yeast SUMO pathway inhibition in dose response; shares compounds with SUMO Mot1 rescue; S. cerevisiae Mot1-301 galactose growth, ATP luminescence, 24 h; -100 = growth of slx-deleted rescue strain; growth activity, percent, % at 42 µM; 2,300 tested, under 10 active; AID 493004;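 active = Signal drops as the depositor expects, and the fitted half-maximal dose is no more than ten times the top valid tested dose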;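 note: more negative values mean stronger growth rescue toward the control strain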
Large screens that a line does not name were inactive (follow-up assays come after a bar, where shown).

CC(C)(C)NC(=O)C1Cc2ccccc2CN1S(=O)(=O)c1ccc(F)cc1 (stereo not drawn)	SUMO Mot1 rescue 584 | Yeast Mot1 SUMO inactive
CCCCn1c(N)c(N(CCOC)C(=O)c2c(C)noc2C)c(=O)[nH]c1=O	none (no result: MEKK3 PB1 HTS, MEKK2mut PB1 HTS, MEKK2 WT-MEK5)
COc1ccc(C2=NO[C@@H]3[C@@H]4C[C@@H]([C@H]5C(=O)N(C)C(=O)[C@@H]45)[C@H]23)c(OC)c1	none
CCc1nnc2n1N=C(c1ccc(Cl)cc1)CS2	SUMO Mot1 rescue 394 | Yeast Mot1 SUMO inactive
CCCCCCCCO	none (no result: MEKK3 PB1 HTS, MEKK2mut PB1 HTS, CHT PAM, CHT inh, MEKK2 WT-MEK5)
O=C(NCC1CCCO1)c1cc(S(=O)(=O)Nc2ccc(Br)cc2)ccc1Cl (stereo not drawn)	none
C/C=C/C(=O)OCC(=O)Nc1nc2ccc(C)cc2s1	SUMO Mot1 rescue 361 | Yeast Mot1 SUMO inactive
CCn1nnc(-c2ccccc2NC(=O)c2cnccn2)n1	SUMO Mot1 rescue 407 | Yeast Mot1 SUMO inactive
Cc1ccn2c(CN(C)CCn3nc(C)cc3C)c(C(=O)N3CCCCCC3)nc2c1	none
O=C(Nc1ccccc1)N1CCN(CCc2ccccc2)CC1	SUMO Mot1 rescue 392 | Yeast Mot1 SUMO inactive
CNC(=O)C(=O)NCC1OCCN1S(=O)(=O)c1ccc(OC)c(OC)c1 (stereo not drawn)	none
Cc1ccc(-c2csc(C3=C(O)CN(NC(=O)c4ccco4)C3=N)n2)cc1	SUMO Mot1 rescue 375 | Yeast Mot1 SUMO inactive
Nc1ncnc2c1ncn2C1O[C@H](CO)[C@@H](O)[C@@H]1O (stereo partly drawn)	none (no result: MEKK3 PB1 HTS, MEKK2mut PB1 HTS, MEKK2 WT-MEK5)
COc1ccc(/C=C2\CCCC3C2=NN(C(=O)CSc2n[nH]c(N)n2)C3c2ccc(OC)cc2)cc1 (stereo not drawn)	none
O=C(CCSc1nnnn1-c1ccccc1)N1CCOCC1	SUMO Mot1 rescue 688 | Yeast Mot1 SUMO inactive
CCOC(=O)CC1(NC(=O)c2cc(COc3cccc(OC)c3)on2)CCCCC1	none
CN(C)C(CNC(=O)c1ccc(C(F)(F)F)cc1)c1ccco1 (stereo not drawn)	none
C=CCN1C(=O)/C(=C\c2ccc(C)cc2)N=C1SCC(=O)NCCC	SUMO Mot1 rescue active | Yeast Mot1 SUMO inactive
COc1cccc(C2/C(=C(/O)c3ccccc3)C(=O)C(=O)N2Cc2ccco2)c1 (stereo not drawn)	SUMO Mot1 rescue 497 | Yeast Mot1 SUMO inactive
CCOCCC(=O)Nc1cc(Cl)ccc1OC	none
NS(=O)(=O)c1ccc(CCNC(=O)CN2CCN(c3ccc(F)cc3)CC2)cc1	SUMO Mot1 rescue 650 | Yeast Mot1 SUMO inactive
O=C(O)CCc1ccc(-c2cccs2)n1NC(=O)c1cccs1	SUMO Mot1 rescue active | Yeast Mot1 SUMO inactive
COc1c(OC)c(O)c2c(=O)c(O)c(-c3ccccc3)oc2c1OC	none
O=C(NCCc1ccccc1)c1cc2sccc2n1Cc1ccccc1	none
COc1cccc(OC)c1C(=O)OCC(=O)NC(=O)NCc1ccccc1	none
COc1ccc(-c2cc(C(=O)NCC(c3ccco3)N(C)C)c3ccccc3n2)cc1OC (stereo not drawn)	none (no result: MEKK3 PB1 HTS, MEKK2mut PB1 HTS, MEKK2 WT-MEK5)
Cc1c(NC(=O)OCCNC(=O)Nc2ccccc2)sc(=S)n1C	none
O=C(c1ccccc1F)N1CCN=C1SCc1cccnc1	SUMO Mot1 rescue 569 | Yeast Mot1 SUMO inactive
COc1ccc(-c2csc(NC(=S)NC(=O)c3ccco3)n2)cc1	none
CCn1c(SCC(=O)Nc2nc(-c3ccccc3)cs2)nnc1-c1ccccc1	SUMO Mot1 rescue 570 | Yeast Mot1 SUMO inactive
O=C(c1ccc(CS(=O)(=O)c2ccccc2)o1)N1CCOCC1	SUMO Mot1 rescue 372 | Yeast Mot1 SUMO inactive
